{
  "source": "PubChem BioAssay",
  "key": {"[1]": {"assay": "E. coli DRC41 culture turbidity changes, primary screen, E. coli filamentation inducer project, strain DRC41, OD650, 48 h (AID 1152);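 note: E. coli MC1000 strain DRC41 lacking acrAB efflux pump and sulA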", "conditions": "E. coli DRC41 (acrAB sulA), higher = more signal, called active from +8 up or from −8 down"}, "[2]": {"assay": "small-molecule binders of probe aLefty1, primary screen, biochemical, small-molecule microarray, 635/667 nm fluorescence (AID 1153);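 note: score merges spot fluorescence with signal-to-noise ratio from the scanned slide images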", "conditions": "higher = more signal"}, "[3]": {"assay": "PSAC antagonists in infected red cells, primary screen, cell-based, P. falciparum Indochina, OD700, 1 h (AID 1154)", "conditions": "P. falciparum Indochina infected RBC osmotic lysis, higher = more signal, called active from +8 up or from −8 down"}, "[4]": {"assay": "PSAC antagonists in infected red cells, primary screen, cell-based, P. falciparum Indochina, OD700, 2 h (AID 1155);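 note: lysis reports solute entry through the parasite surface anion channel PSAC; channel blockers reduce lysis of infected cells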", "conditions": "P. falciparum Indochina infected erythrocytes, osmotic lysis OD700; higher = more signal, called active from +8 up or from −8 down"}, "[5]": {"assay": "osmotic lysis modulators in infected erythrocytes, primary screen, PSAC antagonist project, cell-based, P. falciparum Indochina, OD700, 3 h (AID 1156)", "conditions": "higher = more signal, called active from +8 up or from −8 down"}, "[6]": {"assay": "PSAC antagonists in infected red cells, primary screen, cell-based, P. falciparum Indochina, OD700, 18 h (AID 1157)", "conditions": "P. falciparum Indochina infected erythrocytes, osmotic lysis OD700, 18 h; higher = more signal, called active from +8 up or from −8 down"}, "[7]": {"assay": "modulators of S6 phosphorylation in cells, primary screen, cell-based, A549, cytoblot, luminescence, serum-stimulated (AID 1158);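 note: signal is phosphorylated S6 detected by cytoblot immunostaining with HRP secondary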", "conditions": "A549 phospho-S6 cytoblot, 5 h, higher = more signal"}, "[8]": {"molecular_target": "NADPH oxidase 2 (Homo sapiens) (UniProt P04839)", "sequence (P04839 whole entry, looked up)": "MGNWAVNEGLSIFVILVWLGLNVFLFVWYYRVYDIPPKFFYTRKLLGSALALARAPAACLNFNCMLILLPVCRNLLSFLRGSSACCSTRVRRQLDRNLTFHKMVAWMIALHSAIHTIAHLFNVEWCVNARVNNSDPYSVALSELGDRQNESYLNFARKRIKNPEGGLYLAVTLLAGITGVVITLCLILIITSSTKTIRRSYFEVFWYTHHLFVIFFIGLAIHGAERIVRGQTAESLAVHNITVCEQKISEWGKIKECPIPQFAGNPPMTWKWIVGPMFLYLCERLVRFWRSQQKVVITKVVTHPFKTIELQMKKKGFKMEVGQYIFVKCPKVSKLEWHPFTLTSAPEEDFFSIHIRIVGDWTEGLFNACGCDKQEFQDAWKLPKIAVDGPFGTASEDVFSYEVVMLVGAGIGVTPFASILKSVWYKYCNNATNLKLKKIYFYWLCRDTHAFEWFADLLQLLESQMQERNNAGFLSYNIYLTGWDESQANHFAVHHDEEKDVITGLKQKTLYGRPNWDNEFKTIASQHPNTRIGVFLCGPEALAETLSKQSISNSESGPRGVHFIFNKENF", "assay": "NOX2-dependent H2O2 signal modulators, primary screen, NOX inhibitor project, cell-based, HEK293-NOX2, PMA-stimulated, Amplex Red fluorescence (AID 1159); note: test concentration not given here", "conditions": "45 min, higher = more signal, called active from +8 up or from −8 down"}, "[9]": {"molecular_target": "NADPH oxidase 4 (Homo sapiens) (UniProt Q9NPH5)", "sequence (Q9NPH5 whole entry, looked up)": "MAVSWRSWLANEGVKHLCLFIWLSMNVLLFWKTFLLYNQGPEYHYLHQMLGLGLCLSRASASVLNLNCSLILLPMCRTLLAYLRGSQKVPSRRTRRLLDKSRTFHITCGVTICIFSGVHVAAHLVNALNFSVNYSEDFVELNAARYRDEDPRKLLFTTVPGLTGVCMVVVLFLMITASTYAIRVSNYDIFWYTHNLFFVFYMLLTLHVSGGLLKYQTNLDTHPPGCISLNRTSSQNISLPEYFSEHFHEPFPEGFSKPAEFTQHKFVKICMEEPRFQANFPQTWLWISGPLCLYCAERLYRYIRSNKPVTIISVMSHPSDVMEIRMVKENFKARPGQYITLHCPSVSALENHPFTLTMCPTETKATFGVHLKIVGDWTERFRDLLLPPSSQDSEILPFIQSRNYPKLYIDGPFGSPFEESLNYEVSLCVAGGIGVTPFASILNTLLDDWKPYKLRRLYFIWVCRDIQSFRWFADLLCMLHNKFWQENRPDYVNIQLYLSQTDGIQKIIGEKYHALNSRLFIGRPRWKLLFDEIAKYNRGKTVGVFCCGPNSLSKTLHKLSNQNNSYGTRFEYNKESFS", "assay": "NOX4-dependent H2O2 signal modulators, primary screen, NOX inhibitor project, cell-based, HEK293-NOX4, tetracycline-induced, Amplex Red fluorescence (AID 1160)", "conditions": "45 min, higher = more signal, called active from +8 up or from −8 down"}, "[10]": {"molecular_target": "NADPH oxidase 5 (Homo sapiens) (UniProt Q96PH1)", "sequence (Q96PH1 whole entry, looked up)": "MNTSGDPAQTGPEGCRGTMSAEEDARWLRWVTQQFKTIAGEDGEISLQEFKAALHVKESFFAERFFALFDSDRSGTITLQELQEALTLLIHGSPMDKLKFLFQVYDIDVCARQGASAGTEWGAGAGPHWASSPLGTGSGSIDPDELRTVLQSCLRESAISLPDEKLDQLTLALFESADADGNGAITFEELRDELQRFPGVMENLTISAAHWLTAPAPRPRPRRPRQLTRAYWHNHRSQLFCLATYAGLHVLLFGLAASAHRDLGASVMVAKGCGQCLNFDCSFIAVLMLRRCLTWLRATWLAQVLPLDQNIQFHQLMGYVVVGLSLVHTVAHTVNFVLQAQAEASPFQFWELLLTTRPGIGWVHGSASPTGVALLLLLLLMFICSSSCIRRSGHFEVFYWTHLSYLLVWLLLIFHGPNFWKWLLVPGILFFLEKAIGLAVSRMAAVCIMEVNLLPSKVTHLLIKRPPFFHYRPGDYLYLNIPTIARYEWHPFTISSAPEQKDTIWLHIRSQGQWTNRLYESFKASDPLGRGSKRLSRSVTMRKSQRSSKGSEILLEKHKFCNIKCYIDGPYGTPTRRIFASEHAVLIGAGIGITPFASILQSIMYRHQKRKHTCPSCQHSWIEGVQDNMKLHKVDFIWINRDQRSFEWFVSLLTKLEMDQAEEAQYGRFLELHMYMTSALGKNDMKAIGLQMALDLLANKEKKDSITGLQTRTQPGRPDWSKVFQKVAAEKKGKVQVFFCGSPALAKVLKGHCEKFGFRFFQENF", "assay": "NOX5-dependent H2O2 signal modulators, primary screen, NOX inhibitor project, cell-based, HEK293-NOX5, Amplex Red fluorescence (AID 1161)", "conditions": "HEK293-NOX5, ionomycin, 45 min, higher = more signal"}, "[11]": {"assay": "A549 cell viability effects, profiling panel, calcein-AM fluorescence, 48 h, basal (AID 1162); note: test concentration not given here", "conditions": "higher = more signal"}, "[12]": {"assay": "adipocyte viability effects, profiling panel, cell-based, 3T3-L1 adipocytes, calcein-AM fluorescence, 48 h, basal (AID 1163); note: test concentration not given here", "conditions": "3T3-L1 adipocytes viability, higher = more signal"}, "[13]": {"assay": "HepG2 cell viability effects, profiling panel, calcein-AM fluorescence, 48 h, basal (AID 1164); note: test concentration not given here", "conditions": "higher = more signal"}, "[14]": {"assay": "MM1S cell viability effects, profiling panel, calcein-AM fluorescence, 48 h, basal (AID 1165);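 note: viability of MM1S multiple myeloma cells under basal unstimulated conditions; test concentration not given here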", "conditions": "higher = more signal"}, "[15]": {"assay": "basal RPMI8226 viability, no added stimulus, profiling panel, cell-based, calcein-AM fluorescence, 48 h, PK04 Diversity Set (AID 1166);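 note: cells grown under basal conditions without added stimulus; test concentration not given here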", "conditions": "RPMI8226 myeloma viability, higher = more signal"}, "[16]": {"assay": "basal HepG2 mitochondrial membrane potential changes, profiling panel, cell-based, JC-1 fluorescence, 24 h, 100 nL compound (AID 1167); note: test concentration not given here", "conditions": "higher = more signal"}, "[17]": {"assay": "basal 3T3-L1 adipocyte mitochondrial potential changes, profiling panel, cell-based, JC-1 fluorescence, 3T3-L1 adipocytes, 24 h, 100 nL compound (AID 1168); note: test concentration not given here", "conditions": "JC-1 mitochondrial fluorescence, higher = more signal, called active from +8 up or from −8 down"}, "[18]": {"assay": "basal RPMI8226 mitochondrial membrane potential changes, profiling panel, cell-based, JC-1 fluorescence, 24 h, 100 nL compound (AID 1169); note: test concentration not given here", "conditions": "RPMI8226 myeloma, JC-1 mitochondrial potential fluorescence, higher = more signal"}, "[19]": {"assay": "basal MM1S mitochondrial membrane potential changes, profiling panel, cell-based, JC-1 fluorescence, 24 h, 100 nL compound (AID 1170); note: test concentration not given here", "conditions": "higher = more signal"}, "[20]": {"assay": "A549 lung cancer cell viability effects, profiling panel, resazurin fluorescence, 24 h, PK04 Diversity Set (AID 1171); note: test concentration not given here", "conditions": "higher = more signal, called active from +8 up or from −8 down"}},
  "note": "Active and inactive are the calls of the source.",
  "data": [
    {"molecule": "CC(C)N1CC=CC23O[C@@H]4C=CCCOC(=O)C4[C@H]2C(=O)N(CCCCCO)[C@@H]3C1=O", "note": "(stereo not given in full)", "values": [
      {"measurement": "z-score", "setting": "[1]", "value": "0.952 (inactive)"},
      {"measurement": "composite z-score", "setting": "[2]", "value": -0.0186},
      {"measurement": "z-score", "setting": "[3]", "value": "1.42 (inactive)"},
      {"measurement": "z-score", "setting": "[4]", "value": "0.261 (inactive)"},
      {"measurement": "z-score", "setting": "[5]", "value": "2.21 (inactive)"},
      {"measurement": "z-score", "setting": "[6]", "value": "0.455 (inactive)"},
      {"measurement": "z-score", "setting": "[7]", "value": 1.35},
      {"measurement": "z-score", "setting": "[8]", "value": "1.42 (inactive)"},
      {"measurement": "z-score", "setting": "[9]", "value": "0.356 (inactive)"},
      {"measurement": "z-score", "setting": "[10]", "value": 1.48},
      {"measurement": "z-score", "setting": "[11]", "value": -0.211},
      {"measurement": "z-score", "setting": "[12]", "value": -0.288},
      {"measurement": "z-score", "setting": "[13]", "value": 1.28},
      {"measurement": "z-score", "setting": "[14]", "value": 1.57},
      {"measurement": "z-score", "setting": "[15]", "value": 1.7},
      {"measurement": "z-score", "setting": "[16]", "value": 0.77},
      {"measurement": "z-score", "setting": "[17]", "value": "1.19 (inactive)"},
      {"measurement": "z-score", "setting": "[18]", "value": 0.0326},
      {"measurement": "z-score", "setting": "[19]", "value": -1.08},
      {"measurement": "z-score", "setting": "[20]", "value": "0.846 (inactive)"}
    ]},
    {"molecule": "CN(C)CCCC[C@@H]1NC(=O)[C@@H]2C[C@H](C(=O)NCCCCCCNC(=O)CS)[C@H](c3cccc(OCCO)c3)N2C1=O", "values": [
      {"measurement": "z-score", "setting": "[1]", "value": "-0.0099 (inactive)"},
      {"measurement": "composite z-score", "setting": "[2]", "value": -0.416},
      {"measurement": "z-score", "setting": "[3]", "value": "3.24 (inactive)"},
      {"measurement": "z-score", "setting": "[4]", "value": "0.681 (inactive)"},
      {"measurement": "z-score", "setting": "[5]", "value": "-0.0935 (inactive)"},
      {"measurement": "z-score", "setting": "[6]", "value": "0.496 (inactive)"},
      {"measurement": "z-score", "setting": "[7]", "value": 1.91},
      {"measurement": "z-score", "setting": "[8]", "value": "2.03 (inactive)"},
      {"measurement": "z-score", "setting": "[9]", "value": "0.84 (inactive)"},
      {"measurement": "z-score", "setting": "[10]", "value": 1.84},
      {"measurement": "z-score", "setting": "[11]", "value": -0.335},
      {"measurement": "z-score", "setting": "[12]", "value": -0.668},
      {"measurement": "z-score", "setting": "[13]", "value": 1.27},
      {"measurement": "z-score", "setting": "[14]", "value": 0.843},
      {"measurement": "z-score", "setting": "[15]", "value": 0.405},
      {"measurement": "z-score", "setting": "[16]", "value": 1.6},
      {"measurement": "z-score", "setting": "[17]", "value": "0.252 (inactive)"},
      {"measurement": "z-score", "setting": "[18]", "value": -0.666},
      {"measurement": "z-score", "setting": "[19]", "value": -0.871},
      {"measurement": "z-score", "setting": "[20]", "value": "-0.643 (inactive)"}
    ]},
    {"molecule": "COc1cc(OC)c(C(O)C2C=CC3C(=O)N(c4ccccc4)C(=O)C3N2Nc2ccccc2F)cc1Br", "note": "(stereo not given)", "values": [
      {"measurement": "z-score", "setting": "[1]", "value": "-1.76 (inactive)"},
      {"measurement": "composite z-score", "setting": "[2]", "value": 0.692},
      {"measurement": "z-score", "setting": "[3]", "value": "7.23 (inactive)"},
      {"measurement": "z-score", "setting": "[4]", "value": "2.36 (inactive)"},
      {"measurement": "z-score", "setting": "[5]", "value": "0.449 (inactive)"},
      {"measurement": "z-score", "setting": "[6]", "value": "1.54 (inactive)"},
      {"measurement": "z-score", "setting": "[7]", "value": -0.822},
      {"measurement": "z-score", "setting": "[8]", "value": "-1.32 (inactive)"},
      {"measurement": "z-score", "setting": "[9]", "value": "-4.43 (inactive)"},
      {"measurement": "z-score", "setting": "[10]", "value": -2.21},
      {"measurement": "z-score", "setting": "[11]", "value": -1.06},
      {"measurement": "z-score", "setting": "[12]", "value": -1.41},
      {"measurement": "z-score", "setting": "[13]", "value": 0.302},
      {"measurement": "z-score", "setting": "[14]", "value": -0.303},
      {"measurement": "z-score", "setting": "[15]", "value": -0.308},
      {"measurement": "z-score", "setting": "[16]", "value": -2.04},
      {"measurement": "z-score", "setting": "[17]", "value": "-1.17 (inactive)"},
      {"measurement": "z-score", "setting": "[18]", "value": 0.26},
      {"measurement": "z-score", "setting": "[19]", "value": -0.645},
      {"measurement": "z-score", "setting": "[20]", "value": "-0.568 (inactive)"}
    ]},
    {"molecule": "C=C(C(=O)CC[C@@H](OC(C)=O)c1cccc(OCCO)c1)C(C)C", "values": [
      {"measurement": "z-score", "setting": "[1]", "value": "-0.369 (inactive)"},
      {"measurement": "composite z-score", "setting": "[2]", "value": 0.11},
      {"measurement": "z-score", "setting": "[3]", "value": "3.09 (inactive)"},
      {"measurement": "z-score", "setting": "[4]", "value": "-0.0769 (inactive)"},
      {"measurement": "z-score", "setting": "[5]", "value": "1.38 (inactive)"},
      {"measurement": "z-score", "setting": "[6]", "value": "0.0127 (inactive)"},
      {"measurement": "z-score", "setting": "[7]", "value": -0.78},
      {"measurement": "z-score", "setting": "[8]", "value": "0.825 (inactive)"},
      {"measurement": "z-score", "setting": "[9]", "value": "-1.12 (inactive)"},
      {"measurement": "z-score", "setting": "[10]", "value": -1.05},
      {"measurement": "z-score", "setting": "[11]", "value": -0.351},
      {"measurement": "z-score", "setting": "[12]", "value": 0.0938},
      {"measurement": "z-score", "setting": "[13]", "value": -0.351},
      {"measurement": "z-score", "setting": "[14]", "value": -1.54},
      {"measurement": "z-score", "setting": "[15]", "value": -0.0608},
      {"measurement": "z-score", "setting": "[16]", "value": -1.55},
      {"measurement": "z-score", "setting": "[17]", "value": "0.216 (inactive)"},
      {"measurement": "z-score", "setting": "[18]", "value": 0.592},
      {"measurement": "z-score", "setting": "[19]", "value": 0.484},
      {"measurement": "z-score", "setting": "[20]", "value": "-0.326 (inactive)"}
    ]}
  ]
}
